Experimental data: PubChem BioAssay AID686978 (National Center for Advancing Translational Sciences (NCATS), 2013)
Hit rate of the full screen: of about 420,000 compounds, about 64,000 (15%) were called active. About 27% were inconclusive and are not listed. These entries were drawn from the full list. Values without a mark were called inactive. Calls follow the shape of the dose curve; as a rule, active = well fitted inhibition curve with a large enough effect; inconclusive = small, poorly fitted or top-dose-only effect; inactive = flat fitted curve, though single readings scatter.

Test: qHTS for Inhibitors of human tyrosyl-DNA phosphodiesterase 1 (TDP1): qHTS in cells in absence of CPT; also: nearly all actives have a fitted effect of over 55% in size
Conditions: DT40 Tdp1-/- hTDP1 cells, no CPT, ATP luminescence, 48 h; activity change, negative = growth inhibition: at 46.2 µM (top of the series)
Method in brief: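 Chicken DT40 Tdp1-/- cells stably complemented with human TDP1 were seeded at 400 cells/well with DMSO in place of 20 nM camptothecin. After compound pinning, cells grew at least 48 hr at 37 °C; viability read by CellTiter-Glo luminescence.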
% is scaled to controls: 0 for no effect and ±100 for the full control effect; potency is read from the fitted curve at half-maximal effect.

Structure (SMILES) | activity change, negative = growth inhibition [%] | Potency
CCOc1ccccc1NC(=O)CCn1cnnn1 | -0.862 | 
C/C(=N\NC(=O)c1ccoc1C)c1ccccc1O |  | 11.6 µM (active)
Cc1occc1C(=O)Nc1nnc(-c2ccncc2)s1 | 1.48 | 
O=C(N/N=C/c1ccoc1)c1ccc(Cl)cc1Cl | 13.7 | 
CCn1c(COc2ccccc2)nnc1SCC(=O)NCc1ccco1 | -37.1 | 
COC(=O)c1ccc2c(c1)S(=O)(=O)NC(=NCCCN1CCOCC1)S2 | -1.67 | 
COc1cc(OC)cc(C(=O)NCC(=O)OCc2csc(-c3ccccc3)n2)c1 |  | 23.1 µM (active)
COCC(=O)N1CCC2(CCCN(c3ccccc3)C2)CC1 | -15.7 | 
CN(CCc1cnn(C)c1)Cc1cn(C)nc1-c1ccccc1F | -2.86 | 
CC1CCCCN1C(=O)Cn1c(=O)oc2cc(S(=O)(=O)N3CCCCC3)ccc21 (stereo not drawn) | -16.6 | 
O=C(NCCOc1ccccc1)c1ccccc1 | -0.273 | 
COC(=O)Cn1c(=NC(=O)CSCC(=O)Nc2cc(C)on2)sc2ccccc21 | -27.7 | 
Cc1ccc(Nc2nc(CSc3nnc(-c4ccncc4)n3-c3ccccc3C)cs2)cc1 |  | 11.6 µM (active)
COc1ccc(N2CC(C(=O)N[C@@H](C)C(=O)N3CCCCC3)CC2=O)cc1 (stereo partly drawn) | 19.1 | 
CCC(=O)Nc1nc2ccccc2n1Cc1ccccc1C |  | 14.6 µM (active)
Cc1cccc(OCC(=O)OCC(=O)Nc2ccc(Cl)cn2)c1 | -2.9 | 
CCCCN(CC)C(=S)Nc1ccc2nc3n(c(=O)c2c1)CCCCC3 | -23.6 | 
Cc1ccc(F)cc1NC(=O)c1cccc(N(C)C)c1 | -1.61 | 
CCc1nc2ccc(C(=O)N(C)CCN(C)C)cn2c1N(CC)CCOC | -1.11 | 
Cc1oc2ncnc(N3CCCCC3)c2c1C(=O)N1CCN(c2cccc(Cl)c2)CC1 |  | 16.4 µM (active)
CC(C)OCCCNC(=O)CNC(=O)c1cccs1 | -7.96 | 
c1csc(-c2nnc(COc3ccc4c(c3)OCO4)o2)c1 | 0.933 | 
CCC(C(=O)Nc1c(C)cccc1C)n1c(-c2cc(C)cs2)nc2ccccc21 (stereo not drawn) | -14.6 | 
Cc1cc(C)cc(NC(=O)Cc2csc(C)n2)c1 | -0.897 | 
O=C(c1cccs1)N1C[C@H](n2cc(C3CC3)nn2)[C@@H](O)C[C@@H]1c1ccccc1 | -26.4 | 
Cc1cc(C)c(NC(=O)CN2CCOCCOCCOCCOCC2)c(C)c1 | -14.6 | 
O=C1/C(=C/c2ccc3c(c2)OCO3)CCC/C1=C\c1ccc2c(c1)OCO2 | -29.6 | 

Structure (SMILES) | activity change, negative = growth inhibition [%] | Potency
COc1cc(C2CC(=O)c3cnc(NC(C)=O)nc3C2)cc(OC)c1OC (stereo not drawn) | 3.54 | 
O=C1Nc2cc(Cl)c(Cl)cc2N(O)N1c1ccccc1Cl | 2.71 | 
CCC(C)Cn1c(O)cc2nn(-c3nc4ccccc4s3)c(=O)c-2c1C (stereo not drawn) |  | 18.4 µM (active)
CCOC(=O)c1cc2c(n(-c3ccc(C)cc3)c1=O)CCCC2=O | -13.6 | 
CC(CN1CCOCC1)OC(=O)c1ccc(Cl)cc1Cl (stereo not drawn) | -0.492 | 
O=C(CC1CCCCC1)NCc1ccco1 | -7.57 | 
CCN(CC)C(=O)[C@H]1C[C@H](CC(=O)NCC23CC4CC(CC(C4)C2)C3)C(=O)N2CCc3c([nH]c4cc(CCC(=O)N(C)C)ccc34)[C@]12C |  | 18.4 µM (active)
O=C(COC(=O)/C=C/c1nc2ccccc2s1)Nc1ccccc1Oc1ccccc1 | -27 | 
O=C(Nc1c(-c2ccccc2)nc2c(Br)cc(Br)cn12)c1ccco1 | -16.2 | 
CC(C)(C)NC(=O)Cn1c(SCC(=O)Nc2nccs2)nc2ccccc21 | -4.92 | 
CCN(CC)S(=O)(=O)c1ccc(N(C)CCc2ccc(OC)c(OC)c2)nc1 |  | 20.6 µM (active)
COc1cccc(CC2(CO)CCN(Cc3cnc(-c4cccc(C)c4)nc3)CC2)c1 |  | 20.6 µM (active)
O=S(=O)(Cc1ccccc1)c1nc2ccccc2n1Cc1ccccn1 | -1.39 | 
CCOc1cc(C(=O)Nc2c(C)ccc3nsnc23)cc(OCC)c1OCC | -22.1 | 
Cc1cc2nc(-c3ccc(NC(=O)c4cc5ccccc5o4)cc3)oc2cc1C | -3.82 | 
Cc1ccc(N2C(=O)C3CC3C2=O)cc1 (stereo not drawn) | 11 | 
Cc1ccc(Cl)cc1N1CCN(C(=O)c2cn(C)c3ccc(S(=O)(=O)N(C)C4CCCCC4)cc3c2=O)CC1 | -27.4 | 
Cc1nonc1NC(=O)c1oc2ccccc2c1C | 15.9 | 
O=C(COc1cccc(Cl)c1)NCc1ccccc1 | -10.2 | 
CCOn1c(=O)c(=O)n(O)c2ccccc21 | 6.1 | 
COc1cc(OC)c(/C=C/c2ccnc3ccccc23)c(OC)c1 |  | 8.91 µM (active)
COc1cccc(C(=O)NC2=NC(c3ccc(N(C)C)cc3)CC(=O)N2)c1 (stereo not drawn) | -24.2 | 
O=C(O)c1cccc(NC(=S)N/N=C/c2c[nH]c3ccccc23)c1 | 14.2 | 
Cc1ccc(OCC(=O)OCc2cc(=O)n3nc(C4CC4)sc3n2)cc1 | -8.76 | 
COc1ccccc1OCC(O)CN1CCOCC1 (stereo not drawn) | -2.17 | 
COc1ccc(OC)c(NC(=O)CSc2nc3cccnc3n2C)c1 |  | 16.4 µM (active)
